Source: PubChem
HP1b chromo inh = HTS for Inhibitors of HP1-beta Chromodomain Interactions with Methylated Histone Tails. Potency, µM (highest dose often 114 µM), inactives show top-dose activity change, negative = inhibition, hits mostly inhibitors. 390,000 compounds, 0.56% hits. AlphaScreen HP1-beta / biotin-H3K9me3 peptide binding. Chromobox protein homolog 1 (Homo sapiens), P83916; note: nearly all actives have a fitted effect of over 70% in size
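AlphaScreen: HP1-beta (50 nM) preformed 30 min with biotin-H3(1-18)K9me3 peptide (50 nM) in PBS pH 7.4, 0.01% Tween-20. Compound added for 30 min at RT, then streptavidin donor/nickel chelate acceptor beads (10 ug/mL) for 30 min.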
BAZ2B inh = qHTS Assay for Inhibitors of BAZ2B; AlphaScreen BAZ2B-H3K14Ac peptide displacement; Potency, µM (series often up to 114 µM), without a hit: at the highest dose activity change, negative = inhibition, most hits filed as inhibitors; 360,000 compounds, 4.4% hits; AID 504333, 2011; note: % is set by controls: 0 for no effect and ±100 for the full control effect; nearly all actives have a fitted effect of over 60% in size
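In this displacement format the biotinylated H3(5-23) peptide acetylated at Lys14 serves as ligand at 50 nM, with BAZ2B at 50 nM in PBS pH 7.4 containing 0.01% Tween-20. Donor and acceptor beads are 10 ug/mL final.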
Sfp inh = qHTS Assay for Inhibitors of Bacillus subtilis Sfp phosphopantetheinyl transferase (PPTase). 310,000 compounds, 3.5% hits. Potency, µM, inactives show largest response in the series, negative = inhibition, usual class: inhibitors. Biochemical Sfp PPTase activity, qHTS. 4'-phosphopantetheinyl transferase ffp (Bacillus subtilis), Q9F4F7;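 note: the enzyme is Sfp with the accession as filed and its product quenches rhodamine fluorescence; 0% = enzyme reaction without inhibitor and -100% = no enzyme wells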
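Sfp 15 nM + cpd, 15 min RT; start w/ rhodamine-CoA 5 uM, BHQ-2-YbbR 12.5 uM (final); 50 mM Hepes pH 7.6, 10 mM MgCl2, 0.01% NP-40, 0.01% BSA; read 525/598 nm at 0 and 30 min.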
JMJD2A Tudor = qHTS Assay for Inhibitors of JMJD2A-Tudor Domain | AlphaScreen JMJD2A-Tudor / H3K4me3 peptide binding | Potency, µM (titrated, usually from 114 µM), for inactives: at the highest dose activity change, negative = inhibition, most hits filed as inhibitors | 390,000 compounds, 4.4% hits | AID 504339, 2011; note: % is set by controls: 0 for no effect and ±100 for the full control effect; nearly all actives have a fitted effect of over 50% in size
G9a inh = qHTS Assay for Inhibitors of Histone Lysine Methyltransferase G9a; Histone-lysine N-methyltransferase EHMT2 (Homo sapiens), Q96KQ7; G9a H3K9 monomethylation, AlphaScreen, 2 h; Potency, µM (doses to about 102 µM), inactives show top-dose activity, negative = inhibition, most hits filed as inhibitors; 350,000 compounds, 8.8% hits; AID 504332, 2011; note: % is set by controls: 0 for no effect and ±100 for the full control effect; nearly all actives have a fitted effect of over 75% in size
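G9a (20 nM) preincubated 15 min RT with compounds, then 500 nM biotinylated H3K9 peptide and 20 uM SAM added; 2 h RT reaction. Monomethyl-H3K9 product detected by AlphaScreen with anti-H3K9me1 antibody, streptavidin donor and anti-rabbit IgG acceptor beads.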
L3MBTL1 block = qHTS Assay for the Inhibitors of L3MBTL1 | 230,000 compounds, 0.66% hits | Lethal(3)malignant brain tumor-like protein 1 (Homo sapiens), Q9Y468 | Potency, µM (titrated, usually from 57.1 µM), inactives show at the highest dose activity, negative = inhibition, most hits filed as inhibitors | AlphaScreen L3MBTL1–H3K9me1 peptide binding; note: % is set by controls: 0 for no effect and ±100 for the full control effect; nearly all actives have a fitted effect of over 60% in size
Target sequence (Q9Y468 whole entry, looked up): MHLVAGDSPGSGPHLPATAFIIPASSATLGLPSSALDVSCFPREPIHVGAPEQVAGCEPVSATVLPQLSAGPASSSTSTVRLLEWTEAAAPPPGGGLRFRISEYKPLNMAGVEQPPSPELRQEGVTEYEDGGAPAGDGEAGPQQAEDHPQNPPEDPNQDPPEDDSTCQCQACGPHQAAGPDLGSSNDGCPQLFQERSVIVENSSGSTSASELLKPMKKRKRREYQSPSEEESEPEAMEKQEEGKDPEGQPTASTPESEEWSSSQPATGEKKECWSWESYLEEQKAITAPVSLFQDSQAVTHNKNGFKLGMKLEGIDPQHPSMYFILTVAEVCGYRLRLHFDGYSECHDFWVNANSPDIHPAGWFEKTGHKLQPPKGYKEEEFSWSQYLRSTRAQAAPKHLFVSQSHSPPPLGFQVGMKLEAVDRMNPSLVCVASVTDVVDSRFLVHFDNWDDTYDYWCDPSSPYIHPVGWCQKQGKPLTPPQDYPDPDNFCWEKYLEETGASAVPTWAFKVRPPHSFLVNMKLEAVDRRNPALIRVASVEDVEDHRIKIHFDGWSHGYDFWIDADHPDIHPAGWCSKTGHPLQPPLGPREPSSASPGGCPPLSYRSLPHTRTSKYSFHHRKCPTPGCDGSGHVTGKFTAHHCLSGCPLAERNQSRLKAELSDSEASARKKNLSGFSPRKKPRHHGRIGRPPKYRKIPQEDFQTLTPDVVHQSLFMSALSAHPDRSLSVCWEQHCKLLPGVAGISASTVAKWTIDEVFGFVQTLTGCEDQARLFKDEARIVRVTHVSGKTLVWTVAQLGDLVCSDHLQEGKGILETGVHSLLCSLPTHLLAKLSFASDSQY
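L3MBTL1 50 nM + b-AHA-H3(1-15)K9me1 75 nM, 30 min RT; compound added, 30 min RT; streptavidin donor/Ni-chelate acceptor beads 10 ug/mL each final, 30 min RT dark; AlphaScreen read.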
Numbers without * were called inactive; ? = inconclusive; · = no result shown; [ ] = another dose, or the depositor's remark. Shown are actives, neighbours in structure and some others; about 12% of the full set was active somewhere. Calls come from the whole dose curve; as a rule, active = well fitted curve in the direction sought with a large enough effect; inconclusive = small, poorly fitted or top-dose-only effect, or another doubt; inactive = no such curve, though single readings can be large; an effect the other way counts as inactive or inconclusive. Potency is the fitted concentration of half-maximal effect.

SMILES	HP1b chromo inh	BAZ2B inh	Sfp inh	JMJD2A Tudor	G9a inh	L3MBTL1 block
Cc1ccc(-n2nc3c(c2NC(=O)/C=C\c2ccc4c(c2)OCO4)CSC3)c(C)c1	16%	-12%	-5%	-34%	-7%	-8%
Cc1ccc(/C=C/c2onc(C)c2S(=O)(=O)N2CCC(C(=O)NCc3ccc(N(C)C)cc3)CC2)cc1	22%[57 µM]	-2%	·	-6%	-4%[59 µM]	·
COC(=O)/C(=N/Nc1ccccc1C)Sc1nnc(C(O)c2ccccc2)n1-c1ccccc1 (stereo not given)	24%	-8%	?	-19%	16µM*	?
O=[N+]([O-])c1cc(N=Nc2ccc3ccccc3c2)ccc1O	-17%	?	11%	?	3.2µM*	-28%
CC(=O)OCC(NC(=O)C(C)NC(=O)OC(C)(C)C)C1OC(n2cc(C)c(=O)[nH]c2=O)C(OC(C)=O)C1OC(C)=O (stereo not given)	11%	·	-12%	-1%	·	·
Cc1[nH]c2ccccc2c1C(c1ccccn1)N1CCCC1 (stereo not given)	29%	-24%	-3%	-11%	45µM*	-5%
CC1CCN(S(=O)(=O)c2ccc3c(c2)N(C)C(=O)CC(=O)N3C)CC1	12%	-33%	-29%	-2%	28µM*	0%
CCOC(=O)c1[nH]c(C)c(CCC(=O)N2CCN(c3cccc(OC)c3)CC2)c1C	18%[57 µM]	-14%	·	-18%	9%[59 µM]	·
Cc1ccc(NC(=O)C2C3CCCCC32)cc1[N+](=O)[O-] (stereo not given)	-8%	20µM*	-8%	?	·	-5%
O=S(=O)(c1ccccc1)N1CCC[C@@]2(CCN(c3cccc(-c4ccccc4)c3)C2)C1	·	·	6%	·	-3%[12.7 µM]	·
O=C(c1cccc(F)c1)N1CCC2(CCCN(c3ccccn3)C2)CC1	·	·	-1%	·	3%[12.7 µM]	·
COc1ccccc1Nc1ccc(C(=O)O)cc1[N+](=O)[O-]	10%	-34%	14%	-28%	?	·
O=C(NCCCOc1cccc(CN2CCCCC2)c1)c1ccc(Cl)c(Cl)c1	?	?	-5%	3.5µM*	10µM*	-6%
O=C(/C=C/c1ccccc1)Nc1cccnc1Cl	41%	11%	0%	2%	21%	-6%
COc1ccc2[nH]c(=O)c(NC(N)=S)nc2c1	9%	-6%	35µM*	-24%	-8%[2.33 µM]	-10%
CCOC(=O)CN1CC23C=CC(O2)C(C(=O)NCc2ccc(C)cc2)C3C1=O (stereo not given)	33%	-18%	22%	2%	35µM*	-1%
CCCc1cc(=O)oc2cc(OCC(=O)NCCc3ccc(S(N)(=O)=O)cc3)ccc12	44%	-12%	15%	-9%	58%	·
Cc1cc2nn(-c3ccccc3)nc2cc1NC(=O)Cc1ccc(Cl)cc1	29%	-20%	·	-9%	14µM*	·
CC1CCCN(S(=O)(=O)c2ccc(NC(=O)CN3CCCCC3)cc2)C1 (stereo not given)	24%	-1%	17%	?	45µM*	-4%
CCNC(=S)NNC(=O)CSc1nc2ccccc2n1C	27%	-11%	-6%	89µM*	·	-3%
COc1ccc(C(=O)N(Cc2ccco2)Cc2ccco2)cc1	10%	-30%	·	-22%	8%[59 µM]	·
COCCN(C(=O)COC(=O)COc1ccc(Cl)c(C)c1)c1c(N)n(Cc2ccccc2)c(=O)[nH]c1=O	17%	-3%	4%	-20%	40µM*	·
C=CCN1C(=O)/C(=c2\sc3nc(=O)c(Cc4ccccc4)nn3c2=O)c2ccccc21	?	?	13µM*	56µM*	·	-13%
Cc1ccccc1Cn1c(SCc2ccc(C(=O)NC(C)c3ccccc3)cc2)nc2ccncc21 (stereo not given)	25%	-10%	·	-18%	?	·
COC(=O)c1ccccc1N/C=C1\CCc2c(c(C)nn2-c2ccccn2)C1=O	19%	-24%	45µM*	-31%	?	-7%
SMILES	HP1b chromo inh	BAZ2B inh	Sfp inh	JMJD2A Tudor	G9a inh	L3MBTL1 block
CCOc1ccc(CCNC(=O)CSCc2ccc(C)cc2)cc1OCC	15%	-2%	-13%	-23%	?	-7%
O=C(O)CCCC(=O)NNc1ncnc2ccccc12	10%	8%	-27%	3.2µM*	0%[59 µM]	7%
CCS(=O)(=O)N1CCc2cc(C(=O)Nc3ccc(C)c(Cl)c3)ccc21	36%	-28%	·	-30%	?	·
Cc1c(C(=O)Nc2ccc(N3CCOCC3)cc2)oc2ccccc12	1%	3%	-13%	56µM*	?	-4%
COC(=O)c1cc(NS(=O)(=O)c2cc(Br)cc3c2N(C(C)=O)CC3)cc(C(=O)OC)c1	37%	71µM*	·	4%	-14%[59 µM]	·
COc1ccc(/C=N/NC(=O)CNC(=O)COc2ccccc2)cc1	6%	9%	3%	-6%	6%[59 µM]	-3%
Cc1ccc(CNc2oc(-c3ccco3)nc2S(=O)(=O)c2ccccc2)cc1	2%	-31%	5%	-19%	11µM*	-9%
CC(=O)OCc1nc2sc(C)c(C)c2c(=O)[nH]1	71%	7%	2%	-4%	20%[59 µM]	-3%
Cc1cccc(-n2ncc3c(N4CCN(c5ccccc5)CC4)ncnc32)c1	108%	-7%	·	16µM*	-3%[59 µM]	·
Cc1ccc(C)c(CN2C(=O)c3ccccc3S(=O)c3ccc(C(=O)N(C)Cc4ccccc4)cc32)c1 (stereo not given)	18%	-22%	·	-24%	-8%[59 µM]	·
NC(=O)c1ccccc1OCC(=O)N1CCC(Cc2ccccc2)CC1	41%	-4%	·	-9%	1%[12.7 µM]	1%
NC(=S)NN=C1c2cc(OCCN3CCOCC3)ccc2-c2ccc(OCCN3CCOCC3)cc21	?	40µM*	-7%	?	32µM*	·
OCC(O)C(O)C(O)C(O)CO (stereo not given)	·	·	27%	·	28%[59 µM]	·
COC(=O)C1=C(C)NC(=O)NC1c1ccc(-c2ccc(F)cc2)o1 (stereo not given)	5%	-23%	0%	-21%	?	·
CC(C)NC(=O)c1ccccc1NC(=O)C1COc2ccccc2O1 (stereo not given)	-5%	-1%	19%	50µM*	5%[59 µM]	6%
CCOc1ccc(NC(=O)Cn2nnc(C(=O)OC)c2C(=O)OC)cc1	17%	-3%	·	-10%	3%[59 µM]	·
O=C(O)CCN1C(=O)/C(=C2\C(=O)N(Cc3ccc(F)cc3)c3ccccc32)SC1=S	28µM*	2.5µM*	-12%	25µM*	16µM*	·
